According to PubChem BioAssay (EPA / NIEHS):
Where “and” joins values, the source holds several entries; their conditions need not be identical. Identical values can stand only once. The source holds several records for some structures; these can differ, active in one and inactive in another. Calls of active or inactive are those of the source. Rule for the calls: active = hit-call score of the fitted dose curve at least 0.9, where 1 is the maximum; inactive = score below 0.9.

read-out: Vascular cell adhesion molecule 1 (VCAM1), VCAM1 (gene 7412); assay: BSK_BF4T_VCAM1: BioMAP Diversity Plus: BF4T Assay for Vascular cell adhesion molecule 1 (VCAM1) Biomarker Activity (AID 2284249); details: primary human bronchial epithelial cells with fibroblasts
Protocol: BSK_BF4T is a cell-based, multiplexed-readout assay that uses bronchial epithelial cells and dermal fibroblasts, a human vascular primary cell, with measurements taken at 24 hours after chemical dosing in a microplate: 96-well plate.BSK_BF4T_VCAM1 is an assay component measured in the BSK_BF4T assay. It measures VCAM-1 antibody related to regulation of gene expression using ELISA technology.Data from the assay component BSK_BF4T_VCAM1 was analyzed at the endpoint, BSK_BF4T_VCAM1, in the positive analysis fitting direction relative to DMSO as the negative control and baseline of activity. Using a type of binding reporter, gain or loss-of-signal activity can be used to understand protein changes. To generalize the intended target to other relatable targets, this assay endpoint is annotated to the 'cell adhesion molecules' intended target family, where the subfamily is 'Immunoglobulin CAM'.
The levels of cell surface (or secreted, indicated by the prefix "s") biomarker endpoints were measured by ELISA. Overt cytotoxicity to cells in confluent adherent cultures (all systems other than the BT system) was assessed by measuring total protein levels using sulforhodamine B (SRB) staining in parallel cultures at the time of biomarker measurements, indicated as SRB endpoints. For proliferation assays for adherent cell types, individual cell types are cultured at sub-confluence and relative cell numbers quantified by SRB staining at time points optimized for each system (48 h: 3C and CASM3C systems; 72 h: BT and HDF3CGF systems; 96 h: SAg system). SRB was performed by staining cells with 0.1% SRB after fixation with 10% TCA and reading wells at 560 nm.Viability and proliferation of PBMC (T cells) was quantified by Alamar Blue reduction for the SAg and BT systems. For PBMC viability (referred to as PBMC Cytotoxicity within the assay endpoint names), cells were plated (75,000/well in a 96-well plate) and then chemical samples added for 1 h before addition of activators, SEB and TSST-1 (20 ng/mL final concentration each). Cells were incubated for 90 h. Then, Alamar Blue (20 uL/well) (Invitrogen, Cat DAL1100) was added for 6 h, and the plates were read with a fluorescence microplate reader at 546/580 nm (excitation/emission). For PBMC proliferation, cells were plated and activated as above but incubated for only 16 h prior to addition of Alamar Blue. Plates were read after 6 h.

Q: NS(=O)(=O)C(F)(F)C(F)(F)C(F)(F)C(F)(F)C(F)(F)C(F)(F)F was tested. Which AC50 did it give?
A: Its AC50 is 19.8 µM (active) and 21.1 µM (active).

Q: With NC(=O)C(F)(F)C(F)(F)C(F)(F)C(F)(F)C(F)(F)C(F)(F)C(F)(F)F as the compound, how does the outcome read?
A: Its outcome is “inactive”.

Q: How did the outcome turn out when OCC(F)(F)C(F)(F)C(F)(F)CO was run?
A: The outcome was “inactive”.

Q: O=C(Cl)C(F)(F)C(F)(F)C(F)(F)C(F)(F)C(F)(F)C(F)(F)C(F)(F)F was tested. Which outcome did it give?
A: The outcome was “inactive”.

Q: With NCC(F)(F)C(F)(F)C(F)(F)C(F)(F)C(F)(F)C(F)(F)C(F)(F)C(F)(F)F as the compound, how does the outcome read?
A: The outcome was “inactive”.

Q: With NC(=O)C(F)(F)C(F)(F)C(F)(F)F as the compound, how does the outcome read?
A: Its outcome is “inactive”.

Q: For CNS(=O)(=O)C(F)(F)C(F)(F)C(F)(F)C(F)(F)C(F)(F)C(F)(F)C(F)(F)C(F)(F)F, which outcome is on record?
A: The outcome was “inactive”.

Q: How did the outcome turn out when NC(O)(C(F)(F)F)C(F)(F)F was run?
A: Its outcome is “inactive”.

Q: C[Si](Cl)(Cl)CCC(F)(F)C(F)(F)C(F)(F)C(F)(F)C(F)(F)C(F)(F)F was tested. Which outcome did it give?
A: The outcome was “inactive”.

Q: With OCC(F)(F)C(F)(F)C(F)(F)C(F)(F)C(F)(F)C(F)(F)C(F)(F)C(F)(F)CO as the compound, how does the outcome read?
A: The outcome was “inactive”.

Q: What about the AC50 of the same compound?
A: The AC50 was 12 µM (active).

Q: How did the outcome turn out when COC(F)(C(F)F)C(F)(F)F (stereo not given) was run?
A: The outcome was “inactive”.

Q: With O=C(F)C1(F)C(F)(F)C(F)(F)C(F)(F)C(F)(F)C1(F)F as the compound, how does the outcome read?
A: The outcome was “inactive”.

Q: FC(F)(F)C(F)(F)C(F)(F)C(F)(F)C(F)(F)C(F)(F)CC[Si](Cl)(Cl)Cl was tested. Which outcome did it give?
A: The outcome was “inactive”.

Q: Which outcome does the source give for FC(F)(F)C(F)(F)C(F)(F)CC1CO1 (stereo not given) here?
A: The outcome was “inactive”.

Q: O=C(O)C(F)(F)C(F)(F)C(F)(F)OC(F)(C(F)(F)F)C(F)(F)F was tested. Which outcome did it give?
A: The outcome was “inactive”.

Q: For C=CC(=O)OCCC(F)(F)C(F)(F)C(F)(F)C(F)(F)F, which outcome is on record?
A: Its outcome is “inactive”.

Q: With O=C(O)C(F)(F)C(F)(F)C(F)(F)OC(F)(F)F as the compound, how does the outcome read?
A: Its outcome is “inactive”.

Q: For OCC(O)CC(F)(F)C(F)(F)C(F)(F)C(F)(F)F (stereo not given), which outcome is on record?
A: The outcome was “inactive”.

Q: C=CC(=O)OCC(F)(F)C(F)(F)C(F)(F)C(F)(F)C(F)(F)C(F)(F)C(F)(F)C(F)F was tested. Which outcome did it give?
A: Its outcome is “inactive”.

Q: CCN(CCO)S(=O)(=O)C(F)(F)C(F)(F)C(F)(F)C(F)(F)C(F)(F)C(F)(F)C(F)(F)C(F)(F)F was tested. Which outcome did it give?
A: The outcome was “inactive”.

Q: Which outcome does the source give for O=C(Cl)C(F)(F)C(F)(F)C(F)(F)C(F)(F)C(F)(F)C(F)(F)F here?
A: Its outcome is “inactive”.

Q: How did the outcome turn out when O=S(=O)(O)CCC(F)(F)C(F)(F)C(F)(F)C(F)(F)C(F)(F)C(F)(F)C(F)(F)C(F)(F)F was run?
A: Its outcome is “inactive”.

Q: OC(O)C(F)(F)C(F)(F)F was tested. Which outcome did it give?
A: The outcome was “inactive”.

Q: With CCOC(=O)CC(=O)C(F)(F)C(F)(F)F as the compound, how does the outcome read?
A: Its outcome is “inactive”.

Q: How did the outcome turn out when O=C(O)C(F)(F)C(F)(F)C(F)(F)C(F)(F)C(F)(F)C(F)(F)C(F)F was run?
A: The outcome was “inactive”.

Q: Which outcome does the source give for CO[Si](C)(CCC(F)(F)C(F)(F)C(F)(F)C(F)(F)C(F)(F)C(F)(F)F)OC here?
A: Its outcome is “inactive”.

Q: Which outcome does the source give for O=S(=O)(O)CCC(F)(F)C(F)(F)C(F)(F)C(F)(F)F here?
A: Its outcome is “inactive”.

Q: How did the outcome turn out when OCC(O)CC(F)(F)C(F)(F)C(F)(F)C(F)(F)C(F)(F)C(F)(F)C(F)(F)C(F)(F)F (stereo not given) was run?
A: Its outcome is “inactive”.

Q: OCCCC(F)(F)C(F)(F)C(F)(F)C(F)(F)C(F)(F)C(F)(F)C(F)(F)C(F)(F)F was tested. Which AC50 did it give?
A: Its AC50 is 13.9 µM (active) and 16.8 µM (active).

Q: How did the outcome turn out when O=S(=O)(Cl)C(F)(F)C(F)(F)C(F)(F)C(F)(F)C(F)(F)C(F)(F)C(F)(F)C(F)(F)F was run?
A: The outcome was “inactive”.

Q: And the AC50?
A: Its AC50 is 30 µM (active).

Q: O=S(=O)(OCC(F)(F)F)C(F)(F)C(F)(F)C(F)(F)C(F)(F)F was tested. Which outcome did it give?
A: Its outcome is “inactive”.

Q: NC(=O)C(F)(F)C(F)(F)C(F)(F)C(F)F was tested. Which outcome did it give?
A: Its outcome is “inactive”.

Q: Which outcome does the source give for C=C(C)C(=O)OCC(F)(F)C(F)(F)C(F)(F)C(F)F here?
A: Its outcome is “inactive”.

Q: OCCCCC(F)(F)C(F)(F)C(F)(F)C(F)(F)F was tested. Which outcome did it give?
A: The outcome was “inactive”.

Q: With O=C(O)CCC(F)(F)C(F)(F)C(F)(F)C(F)(F)C(F)(F)C(F)(F)C(F)(F)F as the compound, how does the outcome read?
A: The outcome was “inactive”.

Q: Which outcome does the source give for OCC(F)(F)C(F)(F)C(F)(F)C(F)(F)C(F)(F)C(F)(F)CO here?
A: Its outcome is “inactive”.

Q: NCC(F)(F)C(F)(F)C(F)(F)C(F)(F)C(F)(F)C(F)(F)F was tested. Which outcome did it give?
A: The outcome was “inactive”.

Q: O=C(O)CCC(F)(F)C(F)(F)C(F)(F)F was tested. Which outcome did it give?
A: Its outcome is “inactive”.
